Assay results taken from ChEMBL document CHEMBL1961873, “Compounds: GSK PKIS; Assays: Nanosyn kinase panel” (2012).

What was measured:
[1] = molecular target: Sphingosine kinase 1 (Homo sapiens) (UniProt Q9NYA1); settings: at 1 µM;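 also: mean SPHK1 inhibition value reported from the GSK PKIS kinase panel screen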
[2] = molecular target: T1, Sphingosine kinase 2 (Homo sapiens) (UniProt Q9NRA0); settings: at 0.1 µM
T1 sequence (whole entry): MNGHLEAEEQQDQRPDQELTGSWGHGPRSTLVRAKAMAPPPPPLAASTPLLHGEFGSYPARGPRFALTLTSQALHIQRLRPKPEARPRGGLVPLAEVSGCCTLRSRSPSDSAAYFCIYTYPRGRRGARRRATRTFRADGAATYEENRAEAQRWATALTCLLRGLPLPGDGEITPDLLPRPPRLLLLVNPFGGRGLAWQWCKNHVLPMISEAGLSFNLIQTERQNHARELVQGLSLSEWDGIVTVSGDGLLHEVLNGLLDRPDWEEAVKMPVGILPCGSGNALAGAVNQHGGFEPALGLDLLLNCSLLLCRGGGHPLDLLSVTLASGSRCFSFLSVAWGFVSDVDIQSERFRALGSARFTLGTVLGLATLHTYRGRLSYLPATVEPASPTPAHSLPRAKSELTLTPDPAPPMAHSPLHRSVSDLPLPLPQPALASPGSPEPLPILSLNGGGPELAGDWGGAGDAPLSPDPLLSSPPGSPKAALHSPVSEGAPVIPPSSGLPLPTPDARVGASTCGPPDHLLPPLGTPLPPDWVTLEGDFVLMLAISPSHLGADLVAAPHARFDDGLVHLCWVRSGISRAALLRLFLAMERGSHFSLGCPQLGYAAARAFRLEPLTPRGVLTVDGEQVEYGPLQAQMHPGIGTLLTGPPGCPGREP

[3] = molecular target: T1, Sphingosine kinase 2 (Homo sapiens); settings: at 1 µM
[4] = molecular target: Casein kinase II subunit alpha (Homo sapiens) (UniProt P68400); settings: at 0.1 µM
Chain of Casein kinase II subunit alpha (Homo sapiens) (P68400 whole entry, looked up): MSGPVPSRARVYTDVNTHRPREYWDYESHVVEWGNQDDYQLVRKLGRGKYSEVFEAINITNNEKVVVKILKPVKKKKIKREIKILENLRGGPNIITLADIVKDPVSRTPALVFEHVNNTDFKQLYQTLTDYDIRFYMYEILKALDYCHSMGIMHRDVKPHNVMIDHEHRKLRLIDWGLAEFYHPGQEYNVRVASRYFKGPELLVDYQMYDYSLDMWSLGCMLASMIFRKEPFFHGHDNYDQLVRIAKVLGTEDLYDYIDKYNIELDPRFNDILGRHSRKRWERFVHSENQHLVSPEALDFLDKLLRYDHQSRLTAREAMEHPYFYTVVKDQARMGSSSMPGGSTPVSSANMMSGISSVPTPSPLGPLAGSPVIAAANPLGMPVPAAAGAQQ

[5] = molecular target: Casein kinase II subunit alpha (Homo sapiens) (UniProt P68400); settings: at 1 µM
[6] = molecular target: T2, Inhibitor of nuclear factor kappa-B kinase subunit alpha (Homo sapiens) (UniProt O15111); settings: at 0.1 µM
T2 sequence (whole entry): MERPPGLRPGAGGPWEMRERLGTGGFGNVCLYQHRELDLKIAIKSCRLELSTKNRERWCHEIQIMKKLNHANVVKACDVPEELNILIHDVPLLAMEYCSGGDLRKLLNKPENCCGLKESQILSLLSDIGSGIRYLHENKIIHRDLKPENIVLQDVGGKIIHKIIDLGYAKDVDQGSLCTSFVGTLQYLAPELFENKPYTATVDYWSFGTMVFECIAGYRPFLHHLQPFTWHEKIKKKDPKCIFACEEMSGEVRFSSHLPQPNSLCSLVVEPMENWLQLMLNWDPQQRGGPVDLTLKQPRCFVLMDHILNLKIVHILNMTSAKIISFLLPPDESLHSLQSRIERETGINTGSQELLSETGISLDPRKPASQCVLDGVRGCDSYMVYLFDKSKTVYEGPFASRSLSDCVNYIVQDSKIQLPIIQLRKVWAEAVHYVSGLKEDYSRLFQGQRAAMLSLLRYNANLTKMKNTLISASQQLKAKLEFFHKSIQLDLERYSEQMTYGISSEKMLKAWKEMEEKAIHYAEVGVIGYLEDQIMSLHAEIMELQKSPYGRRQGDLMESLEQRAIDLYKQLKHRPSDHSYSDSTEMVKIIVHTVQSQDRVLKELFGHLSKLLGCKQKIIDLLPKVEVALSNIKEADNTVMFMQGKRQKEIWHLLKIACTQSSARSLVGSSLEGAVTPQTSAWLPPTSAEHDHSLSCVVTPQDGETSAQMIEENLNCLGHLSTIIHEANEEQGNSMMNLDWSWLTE

[7] = molecular target: T2, Inhibitor of nuclear factor kappa-B kinase subunit alpha (Homo sapiens); settings: at 1 µM
[8] = molecular target: T3, Inhibitor of nuclear factor kappa-B kinase subunit beta (Homo sapiens) (UniProt O14920); settings: at 0.1 µM
T3 sequence (whole entry): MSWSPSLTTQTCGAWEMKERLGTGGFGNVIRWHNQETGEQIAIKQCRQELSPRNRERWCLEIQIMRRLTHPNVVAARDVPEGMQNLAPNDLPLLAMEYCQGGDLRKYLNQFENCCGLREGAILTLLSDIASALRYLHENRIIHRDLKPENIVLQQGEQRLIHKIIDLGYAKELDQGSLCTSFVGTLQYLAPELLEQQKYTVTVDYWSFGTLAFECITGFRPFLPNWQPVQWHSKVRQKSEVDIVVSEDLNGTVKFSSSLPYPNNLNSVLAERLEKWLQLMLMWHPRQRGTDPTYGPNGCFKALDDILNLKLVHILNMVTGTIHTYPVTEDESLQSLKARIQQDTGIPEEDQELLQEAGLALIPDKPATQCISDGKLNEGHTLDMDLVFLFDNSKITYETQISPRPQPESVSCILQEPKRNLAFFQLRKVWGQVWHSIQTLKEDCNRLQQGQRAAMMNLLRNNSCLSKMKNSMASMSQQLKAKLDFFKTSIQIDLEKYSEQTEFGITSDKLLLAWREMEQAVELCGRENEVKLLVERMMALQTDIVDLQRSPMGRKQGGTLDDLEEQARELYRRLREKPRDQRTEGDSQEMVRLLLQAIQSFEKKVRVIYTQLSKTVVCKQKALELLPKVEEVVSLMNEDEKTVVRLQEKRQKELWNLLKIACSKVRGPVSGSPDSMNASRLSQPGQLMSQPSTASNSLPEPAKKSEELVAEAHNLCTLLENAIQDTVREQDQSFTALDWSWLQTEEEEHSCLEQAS

[9] = molecular target: T3, Inhibitor of nuclear factor kappa-B kinase subunit beta (Homo sapiens); settings: at 1 µM
[10] = molecular target: T4, Inhibitor of nuclear factor kappa-B kinase subunit epsilon (Homo sapiens) (UniProt Q14164); settings: at 0.1 µM;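 also: mean inhibition of IKKε reported, from the GSK PKIS dataset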
T4 sequence (whole entry): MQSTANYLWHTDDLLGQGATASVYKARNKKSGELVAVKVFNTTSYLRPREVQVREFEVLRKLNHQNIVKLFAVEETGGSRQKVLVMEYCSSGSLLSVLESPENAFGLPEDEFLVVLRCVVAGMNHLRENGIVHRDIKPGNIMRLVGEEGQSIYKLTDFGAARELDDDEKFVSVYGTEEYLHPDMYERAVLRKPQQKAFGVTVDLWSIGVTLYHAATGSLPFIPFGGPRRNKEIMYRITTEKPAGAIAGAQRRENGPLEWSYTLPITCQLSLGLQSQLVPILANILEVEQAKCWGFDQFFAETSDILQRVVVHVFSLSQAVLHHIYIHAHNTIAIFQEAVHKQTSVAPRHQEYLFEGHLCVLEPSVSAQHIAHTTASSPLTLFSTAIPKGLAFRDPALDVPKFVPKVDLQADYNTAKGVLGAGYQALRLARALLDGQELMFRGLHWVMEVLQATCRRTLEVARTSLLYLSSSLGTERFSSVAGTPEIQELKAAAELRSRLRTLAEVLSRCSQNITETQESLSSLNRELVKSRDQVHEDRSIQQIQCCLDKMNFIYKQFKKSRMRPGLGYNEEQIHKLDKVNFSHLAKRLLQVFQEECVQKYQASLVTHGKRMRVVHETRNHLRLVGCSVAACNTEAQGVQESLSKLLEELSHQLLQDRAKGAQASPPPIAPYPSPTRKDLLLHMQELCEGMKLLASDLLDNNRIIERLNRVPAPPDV

Chain of Sphingosine kinase 1 (Homo sapiens) (Q9NYA1 whole entry): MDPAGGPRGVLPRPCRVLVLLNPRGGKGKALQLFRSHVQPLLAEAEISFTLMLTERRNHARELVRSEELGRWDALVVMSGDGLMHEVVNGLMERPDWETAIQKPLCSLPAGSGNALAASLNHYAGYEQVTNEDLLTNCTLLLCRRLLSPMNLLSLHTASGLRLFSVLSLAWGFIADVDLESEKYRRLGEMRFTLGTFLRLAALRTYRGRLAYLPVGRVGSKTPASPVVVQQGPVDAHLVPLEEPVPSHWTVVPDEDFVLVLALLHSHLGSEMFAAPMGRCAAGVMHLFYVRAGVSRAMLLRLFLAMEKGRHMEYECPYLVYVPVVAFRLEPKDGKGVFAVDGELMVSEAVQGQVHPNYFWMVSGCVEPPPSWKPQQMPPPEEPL

Row | Compound | inhibition [1] [%] | inhibition [2] [%] | inhibition [3] [%] | inhibition [4] [%] | inhibition [5] [%] | inhibition [6] [%] | inhibition [7] [%] | inhibition [8] [%] | inhibition [9] [%] | inhibition [10] [%]
1 | Cn1c(-c2nonc2N)nc2cnccc21 | 3.87 | 2.29 | 0.16 | 1.78 | -1.25 | 1.72 | 7.51 | 5.29 | 1.73 | 6.16
2 | Fc1ccc(Nc2nccc(-c3c(-c4ccc(C(F)(F)F)cc4)nn4ncccc34)n2)cc1F | -1.66 | -0.99 | -0.13 | 2.02 | 1.28 | 9.17 | 4.1 | 5.58 | 3.19 | 2.59
3 | CC(C)c1ccc(-c2cc(-c3c[nH]nc3-c3ccccn3)ccn2)cc1 | -1.66 | -0.31 | -1.09 | 0.16 | 0.83 | 7.45 | -4.49 | 1.97 | -0.35 | 1.33
4 | O=C(O[C@H]1CN[C@H](C#Cc2cc3ncnc(Nc4ccc5c(ccn5Cc5cc(F)ccc5F)c4)c3s2)C1)N1CCOCC1 | -2.46 | 0 | 1.37 | 7.47 | 0.25 | 8.85 | 10.1 | 7.42 | 9.24 | 6.23
5 | Cc1cc(O)cc(C)c1/C=C/c1cncc(C(=O)OC(C)(C)C)c1 | -1.82 | 0.51 | 0 | 4.48 | 7.86 | 2.35 | 1.81 | 2.36 | 2.32 | 4.19
6 | O=C1Nc2ccccc2/C1=C1\CCc2cc(O)ccc21 | -8.14 | -0.36 | -2.47 | 3.18 | 9.1 | 13 | 5.45 | 5.41 | 5.64 | 6.27
7 | CCCNc1cccc(-n2ncc3c(N/N=C/c4ccncc4)ncnc32)c1 | -3.91 | -0.44 | 1.31 | 1.7 | 14.1 | 5.25 | 0.68 | 0.62 | 3.19 | 5.27
8 | CNC(=O)c1cncc(/C=C/c2ccccc2C)c1 | 1.15 | 0 | 0 | 4.87 | 7.63 | 1.86 | 2.32 | 3.58 | 5.04 | 5.9
